# Source: PubChem BioAssay (NCATS)
# Records with an inconclusive call do not appear. Where a call stands in place of a potency, no number is given. Values without a mark were called inactive. Activity calls are given as the source filed them. The call rests on the fitted dose curve; in most records, active means well fitted curve in the direction sought with a large enough effect; inconclusive means small, poorly fitted or top-dose-only effect, or another doubt; inactive means no such curve, though single readings can be large; an effect the other way counts as inactive or inconclusive.
# Assays:
# [1] = tested on: Zika virus NS2B-NS3 protease (unlinked complex); test: Confirmatory screen GU AMC qHTS for Zika virus inhibitors (AID 1347153); conditions: Recombinant NS2B-NS3 protease, AMC substrate fluorescence; further: potency means the concentration at half of the fitted maximal effect; nearly all actives have a fitted effect of over 70% in size
# Procedure, shortened: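 Unlinked enzyme 25 nM, Tris pH 8.0/0.01% Tween 20; cpd 15 min RT, dark; + AMC substrate 10 µM (Km 18.3 µM); 340/450 nm read at t0 and 15 min; % inhibition → 4-param fit.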
# [2] = ZIKV-mCherry secondary qHTS for Zika virus inhibitors (AID 1347158); conditions: Vero cells, ZIKV-mCherry infection imaging, 48-72 h; further: potency means the concentration at half of the fitted maximal effect
# Procedure, shortened: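 Percent infection is the share of Hoechst-identified Vero nuclei with mCherry signal above 450 RFU (3 SD over negative controls). Cells were infected with recombinant ZIKV-mCherry at MOI 1 after compound addition and imaged 48–72 h later.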
# [3] = Confirmatory screen NINDS Rhodamine qHTS for Zika virus inhibitors (AID 1347161); conditions: purified enzyme assay, Rhodamine110 substrate fluorescence, 15 min; further: potency means the concentration at half of the fitted maximal effect; nearly all actives have a fitted effect of over 60% in size
# Procedure, shortened: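 In 10 mM Tris-HCl pH 8.0 containing 0.01% Tween 20, linked NS2B-NS3 protease (25 nM final) is exposed to test compounds for 15 min. Cleavage of 1.5 microM Rhodamine110 substrate is tracked by fluorescence over 15 min.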
# [4] = tested on: Zika virus NS2B-NS3 protease (linked); test: 384 well plate NINDS AMC confirmatory qHTS for Zika virus inhibitors (AID 1347163); conditions: Recombinant NS2B-NS3 protease, Ac-VKTGKR-AMC fluorescence; series mostly up to 1 mM; further: nearly all actives have a fitted effect of over 50% in size; further: potency means the concentration at half of the fitted maximal effect;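 on activity change, negative = inhibition: linked protease at 5 30 or 60 nM final depending on run; fluorescence of AMC released from Ac-VKTGKR-AMC peptide cleaved by the protease; top concentration of the series differs between compounds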
# Procedure, shortened: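 Fluorescence at 355/460 nm was read after 25 minutes of cleavage of 30 microM Ac-VKTGKR-AMC at room temperature, in the dark. Before substrate addition, compounds (up to 1 mM final) sat ~15 minutes with 5, 30 or 60 nM linked protease. Signals were normalized to no-enzyme and no-inhibitor wells.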
# [5] = tested on: Zika virus NS2B-NS3 protease (linked construct); test: 384 well plate NINDS Rhodamine confirmatory qHTS for Zika virus inhibitors (AID 1347164); conditions: rhodamine-110 peptide substrate fluorescence; further: potency means the concentration at half of the fitted maximal effect; nearly all actives have a fitted effect of over 65% in size
# Procedure, shortened: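 Compounds are incubated about 15 minutes with linked protease (5, 30 or 60 nM final). Rhodamine 110-tagged Ac-LKRR substrate (10 microM final) is added and fluorescence measured after 25 minutes.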
# [6] = tested on: Zika virus NS2B-NS3 protease; test: Primary screen GU AMC qHTS for Zika virus inhibitors (AID 1347154); conditions: Zika NS2B-NS3 unlinked protease, AMC fluorogenic substrate; series mostly up to 54.1 µM; further: nearly all actives have a fitted effect of over 70% in size; further: potency means the concentration at half of the fitted maximal effect
# Procedure, shortened: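 Unlinked Zika NS2B hydrophilic domain–NS3 protease complex at 25 nM in 10 mM Tris-HCl pH 8.0, 0.01% Tween 20, with an AMC peptide substrate. Fluorescence change (340/450 nm) over 15 min at room temperature, normalized to controls, fitted to 4-parameter Hill.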
# [7] = target: Lysine-specific demethylase 5B (Homo sapiens) (UniProt Q9UGL1); test: Optimization screen for KDM5B Histone Demethylases FDH coupled qHTS against the LOPAC library (AID 1347166); conditions: KDM5B demethylation, FDH-coupled NADH fluorescence (FDH is formaldehyde dehydrogenase); series mostly up to 57.5 µM
# Procedure, shortened: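 KDM5BDeltaAP (200nM final) in 50mM HEPES pH 7.5, 0.01% Tween-20 was preincubated with compound for 10 min at room temperature. A substrate mix of 12.5uM H3K4Me3, 25uM a-ketoglutarate, ascorbate, Fe2+, NAD+ and formaldehyde dehydrogenase was then added. NADH fluorescence (340/450 nm) was read initially and after 30 min.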
# [8] = tested on: Zika virus NS2B-NS3 protease (unlinked complex); test: Primary screen GU Rhodamine qHTS for Zika virus inhibitors: Unlinked NS2B-NS3 protease assay (AID 1347159); conditions: Recombinant ZIKV NS2B-NS3 protease, Rhodamine110 substrate fluorescence; series mostly up to 107 µM; further: nearly all actives have a fitted effect of over 60% in size
# Procedure, shortened: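 Unlinked NS2B/NS3, 25 nM; Rhod110 peptide, 1.5 microM; compounds, up to 114 microM. Reaction run 15 min at RT in 10 mM Tris-HCl pH 8.0, 0.01% Tween 20; kinetic fluorescence change fitted with a 4-parameter Hill model.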
# [9] = tested on: Zika virus NS2B-NS3 protease (linked construct); test: Primary screen NINDS Rhodamine qHTS for Zika virus inhibitors (AID 1347160); conditions: purified NS2B-NS3 protease, Rhodamine110 substrate fluorescence; series mostly up to 57.1 µM; further: nearly all actives have a fitted effect of over 55% in size
# Procedure, shortened: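 Single-chain NS2B-NS3 protease, 25 nM, pH 8.0; compounds preincubated 15 min. Activity: Rhodamine110 release from 1.5 microM substrate over 15 min, room temperature, data fitted to 4-parameter Hill.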
# [10] = Confirmatory screen GU Rhodamine qHTS for Zika virus inhibitors qHTS (AID 1347157); conditions: purified enzyme assay, Rhodamine110 substrate fluorescence, 15 min; further: potency means the concentration at half of the fitted maximal effect; nearly all actives have a fitted effect of over 70% in size
# Procedure, shortened: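 Buffer 10 mM Tris-HCl pH 8.0, 0.01% Tween 20. Unlinked protease 25 nM; compound preincubation 15 min, RT, protected from light. Substrate Rhod110, 1.5 microM; ~15% conversion in 15 min.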
# Lysine-specific demethylase 5B (Homo sapiens), sequence (Q9UGL1 whole entry, looked up): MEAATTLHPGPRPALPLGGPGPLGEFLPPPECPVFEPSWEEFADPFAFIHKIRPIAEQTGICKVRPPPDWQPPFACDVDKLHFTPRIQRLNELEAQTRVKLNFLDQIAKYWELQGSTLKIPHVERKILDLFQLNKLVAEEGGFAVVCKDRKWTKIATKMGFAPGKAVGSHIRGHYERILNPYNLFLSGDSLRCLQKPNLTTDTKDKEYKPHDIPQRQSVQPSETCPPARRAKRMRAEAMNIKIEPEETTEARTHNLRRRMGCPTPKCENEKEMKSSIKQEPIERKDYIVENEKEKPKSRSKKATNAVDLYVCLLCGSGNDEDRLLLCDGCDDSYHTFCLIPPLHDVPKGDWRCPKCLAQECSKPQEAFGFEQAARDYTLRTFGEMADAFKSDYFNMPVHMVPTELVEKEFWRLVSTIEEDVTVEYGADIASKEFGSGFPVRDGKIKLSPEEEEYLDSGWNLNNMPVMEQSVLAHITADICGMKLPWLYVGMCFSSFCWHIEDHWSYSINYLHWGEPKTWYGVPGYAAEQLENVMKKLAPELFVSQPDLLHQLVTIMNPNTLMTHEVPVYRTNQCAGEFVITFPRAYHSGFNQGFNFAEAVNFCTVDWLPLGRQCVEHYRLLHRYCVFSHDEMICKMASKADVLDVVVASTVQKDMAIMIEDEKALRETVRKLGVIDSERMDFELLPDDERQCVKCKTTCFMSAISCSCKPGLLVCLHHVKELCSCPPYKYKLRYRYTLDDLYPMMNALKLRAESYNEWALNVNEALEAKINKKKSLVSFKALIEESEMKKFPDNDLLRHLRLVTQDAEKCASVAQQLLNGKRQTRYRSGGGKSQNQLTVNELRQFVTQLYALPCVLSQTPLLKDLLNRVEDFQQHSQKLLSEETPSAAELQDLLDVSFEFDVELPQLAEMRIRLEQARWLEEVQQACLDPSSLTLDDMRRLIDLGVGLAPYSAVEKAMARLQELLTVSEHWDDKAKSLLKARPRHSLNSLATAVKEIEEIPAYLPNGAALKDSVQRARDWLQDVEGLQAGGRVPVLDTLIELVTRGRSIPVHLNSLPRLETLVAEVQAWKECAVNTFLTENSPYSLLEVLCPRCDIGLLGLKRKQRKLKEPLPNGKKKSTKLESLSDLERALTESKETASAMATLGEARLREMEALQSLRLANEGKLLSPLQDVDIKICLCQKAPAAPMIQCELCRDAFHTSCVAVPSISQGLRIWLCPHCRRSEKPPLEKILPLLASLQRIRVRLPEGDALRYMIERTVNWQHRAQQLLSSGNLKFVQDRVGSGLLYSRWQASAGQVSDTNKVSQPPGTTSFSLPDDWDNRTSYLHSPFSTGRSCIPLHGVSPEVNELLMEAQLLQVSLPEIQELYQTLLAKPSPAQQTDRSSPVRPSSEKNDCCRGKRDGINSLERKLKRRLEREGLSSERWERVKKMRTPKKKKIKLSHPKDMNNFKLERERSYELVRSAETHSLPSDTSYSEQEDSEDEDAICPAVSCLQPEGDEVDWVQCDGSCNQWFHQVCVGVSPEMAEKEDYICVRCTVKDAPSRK
smiles,measurement,setting,value
O=C(Nc1ccc(Br)cc1)c1cc(Br)cc(Br)c1O,Potency,[1],21.5 µM (active)
same,Potency,[2],8.91 µM (active)
same,Potency,[3],3.12 µM (active)
same,Potency,[4],inactive
same,Potency,[5],44.7 µM (active)
O=c1c(C2CC(c3ccc(-c4ccc(Br)cc4)cc3)Cc3ccccc32)c(O)sc2ccccc12 (centres undefined),Potency,[1],12.1 µM (active)
same,Potency,[3],2.2 µM (active)
same,Potency,[4],11.2 µM (active)
same,Potency,[5],17.8 µM (active)
C=C(C)[C@H]1CN[C@H](C(=O)O)[C@H]1CC(=O)O,Potency,[6],inactive
same,outcome,[7],inactive
CC(NC(C)(C)C)C(=O)c1cccc(Cl)c1 (centres undefined),Potency,[6],inactive
same,outcome,[8],inactive
same,outcome,[9],inactive
same,outcome,[7],inactive
O=[N+]([O-])O[C@H]1CO[C@H]2[C@@H]1OC[C@H]2O[N+](=O)[O-],Potency,[6],inactive
CCN(CC)CCc1c[nH]c2ccccc12,Potency,[6],inactive
CCCOC(=O)c1cncn1C(C)c1ccccc1 (centres undefined),Potency,[6],inactive
COc1c2c(cc3c1OCO3)CCN(C)C2,Potency,[6],inactive
O=C(O)CCCc1ccc(N(CCCl)CCCl)cc1,Potency,[6],inactive
same,outcome,[7],inactive
C[C@]12CC[C@@H]3c4ccc(OC(=O)N(CCCl)CCCl)cc4CC[C@H]3[C@@H]1CC[C@@H]2O,Potency,[6],15.8 µM (active)
same,Potency,[3],1.97 µM (active)
same,Potency,[5],39.8 µM (active)
CCC1(c2ccc(N)cc2)CCC(=O)NC1=O (centres undefined),Potency,[6],inactive
same,outcome,[7],inactive
CC1(C)C(C=C(Cl)Cl)C1C(=O)OC(C#N)c1cccc(Oc2ccccc2)c1 (centres undefined),Potency,[6],inactive
COP(=S)(OC)Oc1cc(Cl)c(Cl)cc1Cl,Potency,[6],inactive
O=C(O)c1ccc(=O)[nH]c1,Potency,[6],inactive
CN1C(=O)CCS(=O)(=O)C1c1ccc(Cl)cc1 (centres undefined),Potency,[6],inactive
same,outcome,[7],inactive
CC(C)c1cccc(C(C)C)c1O,Potency,[6],inactive
same,outcome,[7],inactive
O=c1[nH]oc2c1CCNC2,Potency,[6],inactive
same,outcome,[7],inactive
C=CCC1(C(C)CC)C(=O)NC(=O)NC1=O (centres undefined),Potency,[6],inactive
CC(C)(C)NCC(O)c1ccccc1Cl (centres undefined),Potency,[6],inactive
same,outcome,[7],inactive
O=C1c2ccccc2C(=O)C1C(=O)C(c1ccccc1)c1ccccc1,Potency,[6],inactive
C=CCN1C[C@H](C)N([C@H](c2ccc(C(=O)N(CC)CC)cc2)c2cccc(OC)c2)C[C@H]1C,Potency,[6],inactive
same,"activity change, negative = inhibition",[8],-8.84% [at 19.1 µM]
same,"activity change, negative = inhibition",[9],6.42% [at 10.7 µM]
COc1cc(OC)c(OC)cc1C=O,Potency,[6],inactive
CC(=O)OCC1=C(C(=O)O)N2C(=O)[C@@H](N)[C@H]2SC1,Potency,[6],inactive
same,Potency,[10],22.1 µM (active)
same,outcome,[8],inactive
same,Potency,[3],24.8 µM (active)
COC1CC(=C(c2cccs2)c2cccs2)C[N+](C)(C)C1 (centres undefined),Potency,[6],inactive
CC(C)N(CCC(C(N)=O)(c1ccccc1)c1ccccn1)C(C)C (centres undefined),Potency,[6],inactive
same,outcome,[8],inactive
same,outcome,[9],inactive
same,outcome,[7],inactive
CC[N+]1(CC)CCC(OC(=O)C(O)(c2ccccc2)c2ccccc2)C1 (centres undefined),Potency,[6],inactive
COc1cccc(C(=O)CCN[C@@H](C)[C@H](O)c2ccccc2)c1,Potency,[6],inactive
C[N+]1(CCF)[C@@H]2CC[C@H]1CC(OC(=O)C(O)(c1ccccc1)c1ccccc1)C2 (some centres undefined),Potency,[6],inactive
C[C@]12CC[C@@H]3c4ccc(OC(=O)N(CCCl)CCCl)cc4CC[C@H]3[C@@H]1CC[C@@H]2OP(=O)(O)O,outcome,[9],inactive
NC(=O)CS(=O)C(c1ccccc1)c1ccccc1 (centres undefined),Potency,[6],inactive
[N-]=[N+]=CC(=O)OC[C@H](N)C(=O)O,Potency,[6],inactive
O=C(N/N=C/c1ccc([N+](=O)[O-])o1)c1cc([N+](=O)[O-])cc([N+](=O)[O-])c1O,Potency,[6],inactive
COc1ccc2c(c1OC)C(=O)O[C@H]2[C@@H]1c2cc3c(cc2CCN1C)OCO3,Potency,[6],inactive
same,outcome,[7],inactive
O=C(CCCN1CCC2(CC1)C(=O)NCN2c1ccccc1)c1ccc(F)cc1,outcome,[7],inactive
O=P1(N(CCCl)CCCl)NCCCO1 (centres undefined),Potency,[6],inactive
same,outcome,[7],inactive
Cc1ncsc1CCCl,Potency,[6],inactive
same,outcome,[7],inactive
NNc1ccccc1,Potency,[6],inactive
O=C1OC(c2ccc(O)c(S(=O)(=O)O)c2)(c2ccc(O)c(S(=O)(=O)O)c2)c2c(Br)c(Br)c(Br)c(Br)c21,Potency,[10],3.16 µM (active)
same,Potency,[3],2.51 µM (active)
same,Potency,[4],112 µM (active)
C[C@]12Cc3cn[nH]c3C[C@@H]1CC[C@@H]1[C@@H]2CC[C@@]2(C)[C@H]1CC[C@]2(C)O,Potency,[6],inactive
NCCc1ccc(O)cc1,Potency,[6],inactive
same,outcome,[9],inactive
same,outcome,[7],inactive
